Source: PubChem BioAssay
CatL inh: blocks human cathepsin L protease activity; purified cathepsin L, fluorogenic substrate, fluorescence; inhibition, %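 (tested at 10 µM)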; hit rate 0.17% among 58,000; AID 460; in the data active means inhibition above about 45%;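 further: 0% = enzyme with no compound and 100% = no enzyme blank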
CatS inh: inhibitors of human cathepsin S; inhibition, %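 (tested at 5 µM per compound within 10-compound mixtures)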; P25774; recombinant cathepsin S, AMC dipeptide fluorescence, pooled mixtures; hit rate 0.06% among 62,000; in the data active means inhibition above about 32%, passing the limit was not always enough; inconclusive means no clear call, values can overlap the other calls;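 further: 0% = enzyme without compound and 100% = blank without enzyme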
SKBR3 24h inh: SK-BR-3 proliferation inhibitors; SK-BR-3 viability, CellTiter-Glo ATP luminescence, 24 h; stronger effect = lower value; viability, % at 10 µM; hit rate 0.47% among 41,000; AID 847;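 active means viability at or below the median of all test compounds minus 3 SD, in both replicates if run twice, cut at about 45% in these data; inconclusive means duplicate replicates that disagree with each other; inactive means viability above that cutoff in every replicate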;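 further: 100% = median untreated cell wells and 0% = median positive control drug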
CatB block: human cathepsin B inhibition | purified cathepsin B, fluorogenic substrate, fluorescence | AID 453 | inhibition, %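 (tested at 10 µM)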 | hit rate 0.1% among 63,000; in the data active means inhibition above about 21%;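 further: 0% = enzyme with no compound and 100% = no enzyme blank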
CatB mixtures: inhibitors of human cathepsin B in compound mixtures; AID 488; inhibition, %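 (ten-compound pools at 5 µM per compound and 50 µM total)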; hit rate 0.06% among 62,000; Purified cathepsin B, AMC dipeptide fluorescence; P07858; in the data active means inhibition above about 22%, passing the limit was not always enough; inconclusive means no clear call, values can overlap the other calls;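 further: 0% = enzyme without compound and 100% = no enzyme blank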
HER2 expr 66K: inhibitors of human Her2 kinase expression; SKBR-3 HER2 protein level, AlphaScreen, 18-24 h; stronger effect = lower value; HER2 level % of control, % at 10 µM; AID 645; P04626; hit rate 0.69% among 65,000;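 active means HER2 level under 5% of the carrier-only control; inconclusive means no clear call, values can overlap the other calls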;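 further: 100% = DMSO carrier and 0% = 500 nM PU-H71 HSP90 inhibitor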
Target sequence (P04626 whole entry, looked up): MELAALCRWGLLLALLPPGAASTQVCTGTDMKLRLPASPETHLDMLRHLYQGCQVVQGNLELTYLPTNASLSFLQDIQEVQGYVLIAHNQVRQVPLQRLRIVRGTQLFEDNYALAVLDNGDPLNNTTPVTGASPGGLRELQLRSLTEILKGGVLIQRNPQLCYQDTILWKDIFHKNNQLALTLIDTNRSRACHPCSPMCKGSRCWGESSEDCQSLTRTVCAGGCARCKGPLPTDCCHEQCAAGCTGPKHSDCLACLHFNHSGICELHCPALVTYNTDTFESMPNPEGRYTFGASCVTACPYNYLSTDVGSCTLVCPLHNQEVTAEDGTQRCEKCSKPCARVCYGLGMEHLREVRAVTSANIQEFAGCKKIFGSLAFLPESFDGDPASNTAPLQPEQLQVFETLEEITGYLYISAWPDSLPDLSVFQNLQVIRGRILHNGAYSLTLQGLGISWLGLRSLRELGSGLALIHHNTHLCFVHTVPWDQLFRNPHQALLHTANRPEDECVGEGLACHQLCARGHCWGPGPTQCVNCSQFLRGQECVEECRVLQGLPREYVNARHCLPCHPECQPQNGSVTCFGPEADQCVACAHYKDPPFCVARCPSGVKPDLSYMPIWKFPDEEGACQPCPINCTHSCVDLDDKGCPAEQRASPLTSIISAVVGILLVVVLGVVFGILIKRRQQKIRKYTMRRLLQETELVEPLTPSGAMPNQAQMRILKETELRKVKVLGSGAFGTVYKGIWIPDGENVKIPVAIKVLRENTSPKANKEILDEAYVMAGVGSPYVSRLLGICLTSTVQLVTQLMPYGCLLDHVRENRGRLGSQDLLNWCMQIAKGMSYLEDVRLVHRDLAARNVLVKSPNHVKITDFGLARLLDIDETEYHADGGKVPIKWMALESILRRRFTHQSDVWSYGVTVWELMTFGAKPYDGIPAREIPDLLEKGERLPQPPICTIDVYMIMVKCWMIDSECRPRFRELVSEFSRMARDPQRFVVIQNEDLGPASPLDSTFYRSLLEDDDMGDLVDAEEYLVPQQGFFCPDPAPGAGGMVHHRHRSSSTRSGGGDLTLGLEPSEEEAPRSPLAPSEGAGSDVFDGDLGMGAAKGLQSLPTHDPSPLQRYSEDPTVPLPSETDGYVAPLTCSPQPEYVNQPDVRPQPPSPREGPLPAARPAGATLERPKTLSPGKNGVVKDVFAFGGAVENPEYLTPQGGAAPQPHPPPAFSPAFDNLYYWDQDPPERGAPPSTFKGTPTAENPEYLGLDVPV
* = called active by the depositor; ? = inconclusive; · = no result shown. Hits are enriched below; roughly 1.1% of the tested compounds scored in any of these assays.

SMILES	CatL inh	CatS inh	SKBR3 24h inh	CatB block	CatB mixtures	HER2 expr 66K
Cn1cccc1CNCCc1ccccc1F	54*	3	84	-2	1	102
COc1ccc(C2C(C(=O)N3CCC4(CC3)OCCO4)CC(=O)N2c2ccc(OC)cc2)cc1 (stereo not drawn)	3	11	82	0	5	69
C=C(C)CSc1nnc([C@@H](N)Cc2c[nH]c3ccccc23)o1	·	1	97	3	-4	87
O=c1cccc2n1CC1CC2CN(C(c2ccccc2)c2sc3ncnn3c2O)C1 (stereo not drawn)	2	0	·	3	4	107
COc1cc2c(cc1OC)-c1c(OC)c(OC)cc3c1C(C2)N(C)CC3 (stereo not drawn)	14	?	85	27*	20	87
CCn1nc(-c2cccs2)nc2c(=O)n(C)c(=O)nc1-2	81*	87*	27*	82*	86*	-0.1*
Cc1ccc(NC(=O)CSc2nnc([C@@H](N)Cc3c[nH]c4ccccc34)o2)c(C)c1	93*	2	67	6	-3	61
CC(C(=O)c1c[nH]c2ccccc12)N1CCc2ccccc2C1 (stereo not drawn)	-6	-5	96	-5	3	65
Cc1oc(C(=O)Nc2ccc(O)cc2)cc1COc1ccccc1	10	-20	104	3	-16	87
CCn1c(O)c(C(=O)CC2NCCc3ccccc32)c(=O)n(CC)c1=S (stereo not drawn)	9	·	3.2*	8	·	-17*
CCc1ccccc1NC(=O)CSc1nnc([C@@H](N)Cc2c[nH]c3ccccc23)o1	120*	17	78	0	6	59
CCCCCn1c(N)c(C(=O)NCCN2CCOCC2)c2nc3ccccc3nc21	-74	6	·	-6	3	37
COc1ccc(CCN(C)Cc2c(F)cccc2F)cc1OC	4	15	·	3	3	99
CN1CCN(c2ccc(C(N)=O)cc2N)CC1	-1	1	75	-1	2	-20*
CCCCCCn1c(N)c(C(=O)NCCN2CCOCC2)c2nc3ccccc3nc21	-64	19	2.3*	-7	2	-5.8*
CC1CN(O)C2CCc3nonc3C12O (stereo not drawn)	2	14	93	6	4	94
